11 compounds from ChEMBL document CHEMBL1157539, “Thousands of chemical starting points for antimalarial lead identification” (Nature, 2010) can be followed below.

What all share (type): functional
Assay [1] deals with Plasmodium falciparum. Nature of the assay: GSK_TCMDC: Inhibition of Plasmodium falciparum 3D7 in whole red blood cells, using parasite LDH activity as an index of growth. Test compounds present at 2uM.
Assay [2] deals with Plasmodium falciparum. Nature of the assay: GSK_TCMDC: Inhibition of Plasmodium falciparum Dd2 in whole red blood cells, using parasite LDH activity as an index of growth. Test compounds present at 2uM.
The next assay concerns HepG2. Put plainly: GSK_TCMDC: Percent inhibition of human HepG2 cell line. Test compounds present at 10uM.

For the compound `COc1cccc(CN2CCC(C(=O)Nc3ccc(-c4nc5ccccc5[nH]4)cc3)CC2)c1`, the Inhibition (as a rule, the drop in the measured response relative to a control, in per cent) is 100% in the assay on Plasmodium falciparum [1], 84% with Plasmodium falciparum [2] and 9% in the assay with HepG2.

Consider `CC(=O)c1ccc(NC(=O)Nc2ccc(N(C)c3ccnc(NC4CC4)n3)cc2)cc1`, for which the Inhibition in the assay with Plasmodium falciparum [1] was 100%; in the assay with Plasmodium falciparum [2] it was 60%; in the assay with HepG2 it was 59%.

Take `COc1ccc(OC)c(NC(=O)c2c(-c3c(F)cccc3Cl)noc2C)c1`: the Inhibition was 94% with Plasmodium falciparum [1], 25% with Plasmodium falciparum [2] and 0% in the assay with HepG2.

Consider `Cc1cccc(C(O)CNc2ccnc(Nc3cccc(-c4csc(C)n4)c3)n2)c1` (stereo not drawn), for which the Inhibition with Plasmodium falciparum [1] came to 99%; in the assay with Plasmodium falciparum [2] it was 88%; with HepG2 it was 29%.

Consider `Cl.N=C(N)NN=Cc1ccc2c(c1)Cc1ccccc1-2`, for which the Inhibition in the assay on Plasmodium falciparum [1] was 100%; with Plasmodium falciparum [2] it was 81%; with HepG2, 72%.

Regarding `COc1ccc(CNC(=O)Nc2cc3cc(-c4ccc(CN(C)C)cc4)ccc3n3c(C)nnc23)cc1`, the figures for the Inhibition with Plasmodium falciparum [1], with Plasmodium falciparum [2] and in the assay on HepG2 were 93%, 80% and 99%, respectively.

With `Br.CCc1ccccc1OCCCON1C(=N)N=C(N)NC1(C)C`, the Inhibition is 95% in the assay on Plasmodium falciparum [1], 97% with Plasmodium falciparum [2] and 77% in the assay on HepG2.

Consider `O=C(Nc1ccc2c(c1)CCN2C1CCN(Cc2cccc(F)c2F)C1)c1ccco1` (stereo not drawn), for which the Inhibition with Plasmodium falciparum [1] amounted to 87%; with Plasmodium falciparum [2] it was 90%; with HepG2 it was 0%.

Turning to `O=C(NCc1ccc(C(F)(F)F)cc1)c1cccc(-c2nnc(-c3cccc(-c4cncnc4)c3)o2)c1`, the Inhibition in the assay with Plasmodium falciparum [1] was found to be 96%; in the assay on Plasmodium falciparum [2], 79%; in the assay on HepG2 it was 13%.

For the compound `COc1ccc(CN(C)CCCc2ccc(NC(=O)c3cccc4c(=O)c5cccc(F)c5[nH]c34)cc2)cc1OC`, the Inhibition in the assay with Plasmodium falciparum [1] is given as 100%; in the assay with Plasmodium falciparum [2], 94%; in the assay on HepG2, 100%.

On to `CCCOc1ccccc1C(=O)Nc1nonc1-c1ccc(OCC)c(OCC)c1`, for which the Inhibition in the assay on Plasmodium falciparum [1] was 99%; in the assay on Plasmodium falciparum [2], 89%; in the assay with HepG2, 46%.
